We go through 25 compounds from PubChem BioAssay (NCATS).

Test [1] in a line: Cytotoxicity counterscreen for NFkB agonists and antagonists (AID 624476). Also: potency is read from the fitted curve at half-maximal effect. Conditions: NFkB reporter cell line viability counterscreen; series mostly up to 46.1 µM. For orientation: The purpose of a counterscreen is to sort out artefacts and off-target activity.
A short description of test [2]: qHTS Assay for Identification of Small Molecule Agonists for NFkB Signaling Pathway. (AID 624478). Also: 0% is about no effect. The conditions noted are these: NFkB pathway reporter cell assay, agonist mode, cells co-stimulated with 10 pM TNF alpha; series mostly up to 46.1 µM. The method in brief:
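NFkB-bla ME-180 cells carry a beta-lactamase reporter. They received compound plus TNF alpha at 10 pM final (its EC50) for 5 h at 37 C. Reporter activity was read as 460/530 nm emission ratio after 2 h LiveBLAzer substrate loading.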

The nature of test [3]: Cell Proliferation Assay against the TMD8 Cell Line (AID 651645).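 Also: cells exposed to compound for 48 h before reading.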 The conditions noted are these: TMD8 DLBCL cell line proliferation/viability; at 46.1 µM (top of the series) unless noted. The essentials:
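TMD8 ABC DLBCL cells, 500 per well in phenol red-free RPMI with 5% FBS, were treated with compound by pin transfer and incubated 48 hours at 37C, 5% CO2. Viability was read by CellTiter-Glo luminescence, normalised to DMSO (100%) and 9.2 uM bortezomib (0%).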

Test [4] can be described thus: qHTS Assay for Identification of Small Molecule Antagonists for NFkB Signaling Pathway. (AID 624479; calls by dose curve; also: potency is read from the fitted curve at half-maximal effect). Conditions: NFkB pathway reporter cell assay, antagonist mode; series mostly up to 38.3 µM. (In general: In qHTS, concentration-response curves come from the screen itself.)
Test [5] is described as follows: Cell Proliferation Assay against the TMD8 Cell Line (Caspase readout at 8 hrs) (AID 651713). The conditions noted are these: TMD8 lymphoma cells, caspase activation luminescence; series mostly up to 46.1 µM. The method in brief:
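TMD8 cells in RPMI plus 5% FBS were treated with compound for 8 h at 37C. Caspase 3/7 activation was read by Caspase-Glo luminescence. Percent activity was scaled from DMSO (0%) to 9.2 uM bortezomib final (100%).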

A short description of test [6]: Cell Proliferation Assay against the HBL1 Cell Line (AID 651646).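 Also: cells exposed to compound for 48 h before reading.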 The conditions noted are these: HBL1 DLBCL cells; at 46.1 µM (top of the series) unless noted. The essentials:
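500 log-phase HBL1 cells per well in phenol red-free RPMI with 5% FBS were treated with compounds for 48 h at 37 °C, 5% CO2. Viability was read by CellTiter-Glo luminescence, normalized to DMSO (100%) and 9.2 uM bortezomib final (0%).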

Test [7] is described as follows: Cell Proliferation Assay against the TMD8 Cell Line (Caspase readout at 16 hrs) (AID 651712). Also: potency is read from the fitted curve at half-maximal effect. The conditions noted are these: TMD8 lymphoma cells, caspase activation luminescence; series mostly up to 46.1 µM. The method in brief: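 TMD8 cells (500/well) in phenol-red-free RPMI with glutamine, 5% FBS, were exposed to compounds for 16 h at 37 °C. Caspase 3/7 activation was read by Caspase-Glo luminescence; percent activity normalised to DMSO (0%) and 9.2 uM bortezomib final (100%).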

Records with an inconclusive call do not appear. The source made the active and inactive calls. Unless noted, calls follow the shape of the dose curve; as a rule, active = well fitted curve in the direction sought with a large enough effect; inconclusive = small, poorly fitted or top-dose-only effect, or another doubt; inactive = no such curve, though single readings can be large; an effect the other way counts as inactive or inconclusive.

For the compound `COc1ccc(C2=N[C@H](c3ccc(Cl)cc3)[C@H](c3ccc(Cl)cc3)N2C(=O)N2CCNC(=O)C2)c(OC(C)C)c1`, the Potency entry in test [1] was “inactive”. In addition, in test [2], the outcome was inactive. For the same compound, in test [3], the viability (% of control) is 7.72%.
`COc1ccc(CCN2CCN(CCCc3ccccc3)CC2)cc1OC`: the Potency entry in test [1], in test [4] and in test [5] was “inactive” throughout. In test [2], the call was inactive. Also, the viability (% of control) in test [3] was found to be 83.9%.
With `CCc1cc(Nc2nccc(-c3c(-c4ccc(OC)c(C(=O)Nc5c(F)cccc5F)c4)nc4ccccn34)n2)c(OC)cc1N1CCC(N2CCN(S(C)(=O)=O)CC2)CC1`, the Potency result in test [1], in test [4] and in test [5] was “inactive” in each case. For the same compound, in test [2], the compound was called inactive. Besides, the viability (% of control) in test [3] was determined as 78.7%.
On to `COc1ccc(CC2=NN3C([C@@H](CCc4ccccc4)[C@@H](C)O)=NC(C)C3C(=O)N2)cc1OC` (some centres not stated), for which the Potency result in test [1], in test [4] and in test [5] was “inactive” throughout. Besides, the call in test [2] was inactive. The viability (% of control) in test [3] is 72.3%.
As to `O=S(=O)(N=Cc1c(O)ccc2ccccc12)c1cccs1`, the Potency entry in test [1], in test [4] and in test [5] was “inactive” each time. Further, in test [2], the call was inactive. Moreover, in test [3], the viability (% of control) was 49.7%.
In the case of `CCc1cncnc1N1CCN(Cc2nc3ccc(C(F)(F)F)cc3[nH]2)CC1`, the Potency result in test [1], in test [4] and in test [5] was “inactive” each time. In addition, the compound was called inactive in test [2]. Besides, the viability (% of control) in test [3] amounted to 56.3%. In addition, in test [6], the viability, percent of control was determined as 82.4%.
In the case of `Cc1ccnc(NS(=O)(=O)c2ccc(NC(=O)Nc3ccc(S(=O)(=O)Nc4nccc(C)n4)cc3)cc2)n1`, the Potency result in test [1] and in test [5] was “inactive” throughout. Besides, the outcome in test [2] was inactive. In addition, the figures for the Potency in test [4] and in test [7] were 16.8 µM (active) and 23.5 µM (active), respectively. For the same compound, the viability (% of control) in test [3] stood at 48.6%.
On to `NC(=O)c1ccc(-c2nc(-c3ccc4c(c3)OCO4)c(-c3ccccn3)[nH]2)cc1`, for which the Potency entry in test [1], in test [4], in test [7] and in test [5] was “inactive” throughout. The result in test [2] was inactive. The viability (% of control) in test [3] worked out at 92.5%.
In the case of `Cc1cc(-c2nnc3n2CCCCC3)c(C)n1-c1ccc(F)cc1`, the Potency result in test [1], in test [4] and in test [5] was “inactive” each time. For the same compound, in test [2], the compound was classed as inactive. Also, in test [3], the viability (% of control) was determined as 6.21%.
Take `CCOc1cc(N2CCC(O)CC2)ccc1Nc1ncc2c(n1)N(C)c1ccccc1C(=O)N2C`: the Potency result in test [1] is “inactive”. Moreover, the compound was classed as inactive in test [2]. Moreover, the viability (% of control) in test [3] was found to be 2.87%. The viability, percent of control in test [6] was determined as 29%. Moreover, the Potency in test [7] was 20.9 µM (active).
Consider `CS(=O)(=O)c1cccc(CNc2nc(Nc3ccc4c(c3)CCC(=O)N4)ncc2C(F)(F)F)c1`, for which the Potency result in test [1] and in test [4] was “inactive” in each case. In test [2], the compound was classed as inactive. Besides, the viability, percent of control in test [6] came to 120%.
Turning to `CCOc1cc(C=C2C(=O)N(c3ccccc3)N=C2C)cc(Cl)c1OCC(=O)OC`, in test [1], the Potency entry was “inactive”. The result in test [2] was inactive. For the same compound, the viability (% of control) in test [3] amounted to 81.8%. Also, the viability, percent of control in test [6] was determined as 46.9%.
Take `C[C@]12CC[C@H](O)CC1=CC[C@@H]1[C@H]2CC[C@]2(C)C(c3cccnc3)=CC[C@H]12`: the Potency result in test [1], in test [4] and in test [5] was “inactive” throughout. Also, the outcome in test [2] was inactive. For the same compound, the viability (% of control) in test [3] came out at 29.5%. For the same compound, in test [6], the viability, percent of control was 52.7%.
Turning to `COc1cc2c(cc1OC)CN(CCc1ccc(NC(=O)c3cccc4c(=O)c5cccc(OC)c5[nH]c34)cc1)CC2`, the Potency entry in test [1], in test [4] and in test [7] was “inactive” throughout. Moreover, the compound was called inactive in test [2]. In addition, the viability (% of control) in test [3] was determined as 56%.
`Nc1nc2[nH]cc(CCc3ccc(C(=O)N[C@@H](CCC(=O)O)C(=O)O)cc3)c2c(=O)[nH]1`: the Potency result in test [1], in test [4], in test [7] and in test [5] was “inactive” throughout. In addition, the compound was called inactive in test [2]. Moreover, the viability (% of control) in test [3] came out at 40%.
Turning to `COc1ccccc1[C@H](c1cccc2ccccc12)[C@@](C)(C#N)C(=O)N1CCC(c2cccc(C(F)(F)F)c2)CC1`, the Potency result in test [1], in test [4] and in test [5] was “inactive” throughout. Besides, in test [2], the result was inactive. In addition, in test [3], the viability (% of control) worked out at 83.6%.
As for `Cc1ccc(-n2nc(C(C)(C)C)cc2NC(=O)Nc2ccc(OCCN3CCOCC3)c3ccccc23)cc1`, in test [1], the Potency entry is “inactive”. Further, in test [2], the compound was classed as inactive. The viability (% of control) in test [3] came to 66.7%. Further, the viability, percent of control in test [6] came out at 65.5%.
Consider `CC(=O)NC(C)c1ccc(Oc2ccc(OC(C)C)cc2)cc1` (configuration not stated), for which the Potency result in test [1], in test [4] and in test [7] was “inactive” in each case. Further, the outcome in test [2] was inactive. Besides, the viability, percent of control in test [6] is 62.8%.
Consider `Nc1nccc(-c2ccc3noc(-c4ccc(Cl)cc4)c3c2)n1`, for which the Potency entry in test [1], in test [7] and in test [5] was “inactive” throughout. In addition, in test [2], the compound was classed as inactive. In test [4], the Potency is 3.75 µM (active). Further, the viability (% of control) in test [3] came to 81.3%.
Regarding `Cc1ccc(NC(=O)c2cccc(C(C)(C)C#N)c2)cc1Nc1ccc2ncn(C)c(=O)c2c1`, the Potency result in test [1] was “inactive”. Besides, in test [2], the result was inactive. For the same compound, the viability (% of control) in test [3] was found to be 11.7%. In addition, the viability, percent of control in test [6] worked out at 41.4%.
As for `Oc1cccc(-c2nc(N3CCOCC3)c3oc4ncccc4c3n2)c1`, in test [1], the Potency was 0.0833 µM (active). The compound was called inactive in test [2]. Besides, the viability (% of control) in test [3] was 16.2%. The viability, percent of control in test [6] came out at 42.6%.
The like results for `Nc1cccc(S(=O)(=O)N2CCCN(S(=O)(=O)c3ccc4c(c3)OCCO4)CC2)c1` were, in that order, “inactive”, “inactive”, 46.2% and 78.2%.
Take `CCCS(=O)(=O)Nc1ccc(F)c(C(=O)c2c[nH]c3ncc(-c4ccc(Cl)cc4)cc23)c1F`: the results for the Potency in test [1] and in test [4] were 20.9 µM (active) and 16.8 µM (active), respectively. Moreover, the call in test [2] was inactive. Also, in test [3], the viability (% of control) was 41.4%. Besides, the Potency result in test [5] was “inactive”.
In the case of `CS(=O)(=O)Oc1ccc2c(NC(N)=O)c(C(=O)c3ccc(Cl)cc3Cl)oc2c1`, in test [1], the Potency result is “inactive”. For the same compound, the call in test [2] was inactive. Moreover, the viability (% of control) in test [3] turned out to be 84.9%. In addition, the viability, percent of control in test [6] was determined as 78.9%.
Turning to `O=C(c1cc(Cc2n[nH]c(=O)c3ccccc23)ccc1F)N1CCN(C(=O)C2CC2)CC1`, the Potency result in test [1], in test [4] and in test [5] was “inactive” each time. The call in test [2] was inactive. Further, the viability (% of control) in test [3] turned out to be 58.9%.
